This is an account of results in the OligoGym collection.
Note: reference of the scale not given here.

One test has as its target FAM181B. Kind of test: pooled miR-30 sensor sort-seq; sequence = guide strand. To be noted: shRNA.
With TAAATACACTGACCTTCGCTGA, the sensor-assay potency score (higher = more potent) was -0.839.
On the same count and under the same terms, next, TTGATGTTGCTGGACGCCGAGT: -1.34; TTTTGTTTTAACACTTGAGGTT: 0.0361.
On the same count and under the same terms, the same measure for TTCACCTTCCGCTTCGACTTGC: 0.326.
Still for that read-out and setting: next, TCATCGTCCTCGAAACAGCAGC: -1.07; TGAAGCTGAGTAGATCGCGGGT: -0.406; TTGGTTTCTTGACTCCTCTGGT: 0.637.
TTCTTGACTCCTCTGGTCCAGT registered a sensor-assay potency score (higher = more potent) of -0.871.
Still for that read-out and setting: next, TTTGTTTTAACACTTGAGGTTG: -0.289.
On the same count and under the same terms, next, TTGTTTTAACACTTGAGGTTGT: 0.449; TACACTAAATACACTGACCTTC: -0.096.
The sequence TTGTGATTAAACAATCCCCAAC returned a sensor-assay potency score (higher = more potent) of -1.56.

The next test has as its target FAM194A. Described as above. The note with it: shRNA.
Take TTGTCTTGTTCTAAGATGCGGA: the sensor-assay potency score (higher = more potent) was -0.227.
The same measure, in the same setting: next, TTATATCTTGCTTTATACCAGA: -0.69; TTAAGCGCTTTGAATCATCTTC: -0.166.
On the same count and under the same terms, next, TTAGTTTCGACTCTTCTGGATT: -1.18.
Same read-out and setting: next, TTATTGTCTTCATTATATCTTG: -0.455; TAGAAATCTTGTCTTGTTCTAA: 0.351.
